The structures appear in SMILES notation. Values joined by “and” are separate entries in the source; they are usually repeats but may differ in a detail not shown here. Equal entries are not always repeated. Unmarked numbers belong to inactive results. Inconclusive results are not listed. Active and inactive are the calls of the source. Unless noted, calls follow the shape of the dose curve; as a rule, active = well fitted curve in the direction sought with a large enough effect; inconclusive = small, poorly fitted or top-dose-only effect, or another doubt; inactive = no such curve, though single readings can be large; an effect the other way counts as inactive or inconclusive.

Here are results for seven compounds from PubChem BioAssay (NCATS).

Experiment [1] can be described thus: Cell Viability - Hek293 (AID 427;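 active = compounds whose dose-response curve shows a full or clear partial loss of cell viability, called from curve shape rather than a numeric limit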;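 also: potency is read from the fitted curve at half-maximal effect; cells exposed to compound for 40 hours at 37 °C before reading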). The conditions noted are these: qHTS. The procedure, abridged:
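HEK293 cells in complete medium were exposed to compound for 40 hr at 37 °C, then cellular ATP was read by CellTiter-Glo luminescence. Data were normalized to DMSO (basal) and 100 uM tamoxifen (100% inhibition), and AC50 came from Hill fits.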
Background: qHTS replaces the single test concentration by a dilution series.

Experiment [2] in a line: Cell Viability - NIH 3T3 (AID 541).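 Also: plate controls were DMSO alone for no effect and tamoxifen positive control for full effect; nearly all actives have a fitted effect of over 25% in size.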 As to conditions: NIH 3T3 cell viability, qHTS; activity change, negative = cytotoxicity: at 92.2 µM (top of the series). The method in brief: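 Cells seeded at 1000/well, rested 5 hr at 37 °C, then dosed and incubated 40 hr at 37 °C. CellTiter-Glo added, 20 min room temperature, luminescence read. AC50 by Hill fit.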
A short description of experiment [3]: Cell Viability - SH-SY5Y (AID 544). Also: nearly all actives have a fitted effect of over 55% in size. Also: potency is read from the fitted curve at half-maximal effect.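 As to viability change, negative = cytotoxic: 0% = DMSO alone and -100% = 100 µM tamoxifen.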 The conditions noted are these: SH-SY5Y neuroblastoma cell viability; viability change, negative = cytotoxic: at 92.2 µM (top of the series). The method in brief: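 Cells were plated at 1500 per well and allowed 5 hr at 37 °C. Compounds were added across a concentration range and incubated 40 hr at 37 °C. CellTiter-Glo was added for 20 min at room temperature before luminescence reading.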

A short description of experiment [4]: Cellular Toxicity (caspase-3) BJ (AID 658).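 Also: cells exposed to compound for 16 hours; 0% = DMSO basal and 100% = 10 µM staurosporine.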 The conditions noted are these: Potency: caspase-3 activation. The method in brief: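 Plated BJ cells (1000/well) rested 5 hr, received compound for 16 hr at 37 °C, then Caspase-Glo 3/7 reagent for 1 hr at room temperature before luminescence reading.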
The nature of experiment [5]: Cellular Toxicity (caspase-3) MRC-5 (AID 659).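 Also: 0% = DMSO basal and 100% = 10 µM staurosporine.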 The method in brief:
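Apoptosis readout in MRC-5 cells: luciferase light generated after caspase 3/7 cleaves a peptide-aminoluciferin substrate, measured post 16 hr compound incubation at 37 °C.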

Experiment [6] deals with Cytochrome P450 3A4 (Homo sapiens) (UniProt P08684). Description: qHTS Assay for Inhibitors and Substrates of Cytochrome P450 3A4 (AID 884). Also: % is scaled to controls: 0 for no effect and ±100 for the full control effect; nearly all actives have a fitted effect of over 50% in size. The method in brief: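 Luminescent readout of luciferin produced by CYP3A4 (20 nM) dealkylation of Luciferin-PPXE, 25 uM (its KM). NADPH-driven reaction ran 60 min at RT after 10 min compound preincubation; data scaled to 57 uM ketoconazole as 100% inhibition.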

In experiment [7] the target is Vitamin D3 receptor (Homo sapiens) (UniProt P11473). Description: qHTS assay for small molecule antagonists of vitamin D receptor signaling (AID 588541; calls by dose curve;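 also: receptor activated by calcitriol during compound treatment; % is scaled to controls: 0 for no effect and ±100 for the full control effect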). The method in brief: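 VDR-UAS-bla HEK293T cells (2000/well, 2% charcoal-stripped FBS) were treated with titrated compounds plus 1-alpha,25-dihydroxyvitamin D3 (50 nM or 3 nM final) for 16 h at 37 C. CCF4 beta-lactamase fluorescence was read; Hill fits gave IC50.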

Experiment [8] has the same target. As to the kind of experiment: qHTS assay for small molecule agonists of vitamin D receptor signaling (AID 588543; calls by dose curve;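 also: 0% = DMSO basal and 100% = reference agonist control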). The method in brief:
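qHTS in agonist mode: compound titrations stimulate a VDR-driven β-lactamase reporter in HEK293T cells over 16 h at 37 °C. Response normalized to 50 nM 1α,25-dihydroxyvitamin D3 = 100%, DMSO = 0%; Hill fitting gives EC50 and maximal response.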

Experiment [9] addresses Thyroid hormone receptor beta (Homo sapiens) (UniProt P10828). Description: qHTS assay for small molecule agonists of thyroid hormone receptor beta signaling (AID 588545; calls by dose curve;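 also: 0% = DMSO only and 100% = 10 nM T3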). The method in brief: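 TR-UAS-bla-GripTite HEK 293 cells in medium with 2% charcoal/dextran FBS, 0.1 mM NEAA and 1 mM sodium pyruvate were treated with titrated compounds for 18 hrs at 37 C. Beta-lactamase reporter was read with CCF4 dye (ex 405, em 460/530 nm); EC50 from Hill fits.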

Experiment [10] concerns the target Voltage-gated inwardly rectifying potassium channel KCNH2 (Homo sapiens) (UniProt Q12809). As to the kind of experiment: qHTS Assay for Small Molecule Inhibitors of the Human hERG Channel Activity (AID 588834).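 Also: U2OS cells transduced with hERG by BacMam; top concentration of the series differs between compounds; % is scaled to controls: 0 for no effect and ±100 for the full control effect; lower thallium flux fluorescence means stronger hERG block; nearly all actives have a fitted effect of over 50% in size.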 The method in brief:
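Cells were infected with hERG-BacMam virus for 4 hrs at room temperature, grown overnight, then seeded at 2000/well. After dye loading and roughly 10 min compound treatment, thallium influx was triggered and fluorescence recorded.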

The nature of experiment [11]: qHTS assay for small molecule activators of the p53 signaling pathway (AID 651743; active = well fitted activation curve with a large enough effect in the signal ratio, not every such curve was filed as active; the % refers to the signal ratio; also: % of control where 0% means no effect). The conditions noted are these: HCT-116 p53RE-bla, beta-lactamase FRET ratio, 16 h; activation: hits give high values. The procedure, abridged:
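Agonist-mode quantitative HTS in HCT-116 cells carrying a p53-response-element beta-lactamase reporter; 16 h compound treatment at 37 C, then FRET substrate loading for 2 h at room temperature and fluorescence read.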

Experiment [12] can be described thus: qHTS assay for small molecule disruptors of the mitochondrial membrane potential - 1 hr assay (AID 651754; calls by dose curve; also: nearly all actives have a fitted effect of over 35% in size; also: potency is read from the fitted curve at half-maximal effect). The procedure, abridged:
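Loss of mitochondrial potential shifts the cationic dye from red mitochondrial aggregates to green cytoplasmic monomers. Cells (HepG2) are treated with compound for 1 hr before a 30 min dye incubation at 37C.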

Experiment [13] addresses Tumor necrosis factor (Homo sapiens) (UniProt P01375). Description: qHTS assay to identify small molecules that stimulate Tumor Necrosis Factor-alpha (TNF-alpha) secretion (AID 651757; active = well fitted curve in the direction sought with a large enough effect in the signal ratio; the % refers to the signal ratio; also: 0% is about no effect). The method in brief:
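Human monocytic THP-1 cells are plated, treated with compound and held at 37 C for 17 hrs. Labeled anti-TNF-alpha antibody mixture is then added; after 3 hr at room temperature, TR-FRET signal reports secreted TNF-alpha.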

The target in experiment [14] is Nuclear receptor ROR-gamma (Homo sapiens) (UniProt P51449). As to the kind of experiment: qHTS assay for small molecule antagonists of the retinoid-related orphan receptor gamma (ROR-gamma) signaling pathway (AID 651802). Also: nearly all actives have a fitted effect of over 60% in size. Also: potency is read from the fitted curve at half-maximal effect. The method in brief:
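Steps: cells dispensed; compound or DMSO transferred by pin tool; doxycycline added to induce the ROR response element-driven luciferase; plates held 16hr at 37C; ONE-Glo added and luminescence measured.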

Experiment [15] deals with Glucocorticoid receptor (Homo sapiens) (UniProt P04150). Description: qHTS assay for small molecule agonists of glucocorticoid receptor signaling (AID 588532; active = well fitted curve in the direction sought with a large enough effect in the signal ratio, with a control signal flat; the % refers to the signal ratio;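 also: 100% = dexamethasone at 0.1 µM and 0% = DMSO only wells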). The conditions noted are these: HeLa MMTV-bla, beta-lactamase ratio, agonist, 18 h; hits give high values; percent of dexamethasone control, DMSO zero. The procedure, abridged:
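MMTV-bla HeLa, beta-lactamase reporter; medium with 1% charcoal/dextran-stripped FBS; cpds up to 92 uM, 18 h, 37 C; CCF4 readout 460/530 nm; Hill fit → EC50, efficacy vs 0.1 uM dexamethasone = 100%.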

Experiment [16] is described as follows: qHTS assay for small molecule agonists of the antioxidant response element (ARE) signaling pathway (AID 651741; active = well fitted activation curve with a large enough effect in the signal ratio; the % refers to the signal ratio; also: potency is read from the fitted curve at half-maximal effect; as to activation: % of control where 0% means no effect). The method in brief: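 Reporter: beta-lactamase under ARE, stably in HepG2. Exposure: 16 h, 37 C, compounds delivered in DMSO by pin tool after 5 h cell preincubation. Readout: FRET substrate fluorescence after 2 h at RT.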
The nature of experiment [17]: qHTS assay for small molecule activators of the nuclear factor-kappa B (NF-kB) signaling pathway (AID 651749; active = well fitted activation curve with a large enough effect in the signal ratio; the % refers to the signal ratio; also: % of control where 0% means no effect). As to conditions: NF-kB-bla ME-180 cells, beta-lactamase FRET ratio, 16 h; hits give high values. The procedure, abridged:
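Human ME-180 cervical cells with an NF-kB-bla construct; compounds added via 23 nL pin transfer, DMSO as vehicle; incubation 16 hr. Reporter activity measured by FRET disruption.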

A short description of experiment [18]: qHTS assay for small molecule antagonists of the retinoid-related orphan receptor gamma (ROR-gamma) signaling pathway - cell viability counter screen (AID 720652; active = well fitted curve in the direction sought with a large enough effect in the repeat runs; an effect the other way counts as inactive or inconclusive;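 also: CHO reporter cells with doxycycline-induced ROR-gamma expression; compound exposure lasted 16 hr before ATP read; % is scaled to controls: 0 for no effect and ±100 for the full control effect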). The method in brief: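 Steps: seed CHO cells bearing TET-inducible ROR and ROR response element-luciferase; rest 5 hr at 37 C; add compound, then doxycycline; incubate 16 hr; add CellTiter-Glo and read luminescence as ATP-based viability.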

Experiment [19] can be described thus: Cell Viability - Jurkat (AID 426;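 active = dose-dependent loss of cell ATP signal giving a full or clear fitted curve, ranked by lower potency value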; also: potency is read from the fitted curve at half-maximal effect). As to conditions: qHTS. The method in brief: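 Cells of the human T-cell leukemia line Jurkat (E6-1) are seeded at 5000 per well, treated with compound across a concentration range for 40 hours at 37 °C, then lysed with CellTiter-Glo; luminescence reports ATP.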
Experiment [20] is described as follows: qHTS assay for small molecule activators of the human pregnane X receptor (PXR) signaling pathway (AID 720659; call rule not given here; also: 0% is about no effect).

Sequence of Nuclear receptor ROR-gamma (Homo sapiens) (P51449 whole entry, looked up): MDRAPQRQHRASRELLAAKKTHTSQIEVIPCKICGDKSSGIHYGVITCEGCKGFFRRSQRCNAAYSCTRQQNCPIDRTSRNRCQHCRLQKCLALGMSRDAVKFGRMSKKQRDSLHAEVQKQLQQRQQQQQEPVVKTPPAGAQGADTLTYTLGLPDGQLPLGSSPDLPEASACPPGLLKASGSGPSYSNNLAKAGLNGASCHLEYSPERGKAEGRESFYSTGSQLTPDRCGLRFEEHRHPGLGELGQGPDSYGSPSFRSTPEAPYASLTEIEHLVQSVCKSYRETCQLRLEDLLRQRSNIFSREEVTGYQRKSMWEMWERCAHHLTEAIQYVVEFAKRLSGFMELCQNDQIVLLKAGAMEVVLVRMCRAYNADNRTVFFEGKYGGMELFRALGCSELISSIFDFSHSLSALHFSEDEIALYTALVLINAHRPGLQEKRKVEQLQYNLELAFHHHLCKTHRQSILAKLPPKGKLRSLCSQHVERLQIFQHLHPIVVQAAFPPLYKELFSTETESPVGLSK
Sequence of Vitamin D3 receptor (Homo sapiens) (P11473 whole entry, looked up): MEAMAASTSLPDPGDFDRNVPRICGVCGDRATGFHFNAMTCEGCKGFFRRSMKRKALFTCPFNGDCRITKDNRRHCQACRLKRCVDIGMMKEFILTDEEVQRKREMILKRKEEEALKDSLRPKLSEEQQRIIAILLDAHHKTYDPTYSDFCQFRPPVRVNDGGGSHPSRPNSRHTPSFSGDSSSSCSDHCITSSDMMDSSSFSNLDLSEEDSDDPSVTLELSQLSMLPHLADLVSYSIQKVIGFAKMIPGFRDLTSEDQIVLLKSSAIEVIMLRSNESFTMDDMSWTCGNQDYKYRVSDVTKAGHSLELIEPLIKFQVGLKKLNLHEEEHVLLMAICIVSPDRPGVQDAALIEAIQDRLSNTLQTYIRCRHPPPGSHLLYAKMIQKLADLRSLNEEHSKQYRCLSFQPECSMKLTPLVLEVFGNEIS
Sequence of Thyroid hormone receptor beta (Homo sapiens) (P10828 whole entry, looked up): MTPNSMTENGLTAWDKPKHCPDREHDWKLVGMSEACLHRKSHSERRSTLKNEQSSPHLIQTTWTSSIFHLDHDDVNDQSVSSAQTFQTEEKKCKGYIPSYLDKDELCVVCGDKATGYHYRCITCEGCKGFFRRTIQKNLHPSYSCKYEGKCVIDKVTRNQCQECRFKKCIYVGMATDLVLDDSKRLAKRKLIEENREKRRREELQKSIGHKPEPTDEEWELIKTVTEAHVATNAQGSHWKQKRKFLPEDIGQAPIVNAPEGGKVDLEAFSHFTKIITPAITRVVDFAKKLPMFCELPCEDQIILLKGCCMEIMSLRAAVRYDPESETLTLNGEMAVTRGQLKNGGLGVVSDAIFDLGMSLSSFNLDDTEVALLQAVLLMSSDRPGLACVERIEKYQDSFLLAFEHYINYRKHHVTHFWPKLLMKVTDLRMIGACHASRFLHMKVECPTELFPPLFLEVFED
Sequence of Voltage-gated inwardly rectifying potassium channel KCNH2 (Homo sapiens) (Q12809 whole entry, looked up): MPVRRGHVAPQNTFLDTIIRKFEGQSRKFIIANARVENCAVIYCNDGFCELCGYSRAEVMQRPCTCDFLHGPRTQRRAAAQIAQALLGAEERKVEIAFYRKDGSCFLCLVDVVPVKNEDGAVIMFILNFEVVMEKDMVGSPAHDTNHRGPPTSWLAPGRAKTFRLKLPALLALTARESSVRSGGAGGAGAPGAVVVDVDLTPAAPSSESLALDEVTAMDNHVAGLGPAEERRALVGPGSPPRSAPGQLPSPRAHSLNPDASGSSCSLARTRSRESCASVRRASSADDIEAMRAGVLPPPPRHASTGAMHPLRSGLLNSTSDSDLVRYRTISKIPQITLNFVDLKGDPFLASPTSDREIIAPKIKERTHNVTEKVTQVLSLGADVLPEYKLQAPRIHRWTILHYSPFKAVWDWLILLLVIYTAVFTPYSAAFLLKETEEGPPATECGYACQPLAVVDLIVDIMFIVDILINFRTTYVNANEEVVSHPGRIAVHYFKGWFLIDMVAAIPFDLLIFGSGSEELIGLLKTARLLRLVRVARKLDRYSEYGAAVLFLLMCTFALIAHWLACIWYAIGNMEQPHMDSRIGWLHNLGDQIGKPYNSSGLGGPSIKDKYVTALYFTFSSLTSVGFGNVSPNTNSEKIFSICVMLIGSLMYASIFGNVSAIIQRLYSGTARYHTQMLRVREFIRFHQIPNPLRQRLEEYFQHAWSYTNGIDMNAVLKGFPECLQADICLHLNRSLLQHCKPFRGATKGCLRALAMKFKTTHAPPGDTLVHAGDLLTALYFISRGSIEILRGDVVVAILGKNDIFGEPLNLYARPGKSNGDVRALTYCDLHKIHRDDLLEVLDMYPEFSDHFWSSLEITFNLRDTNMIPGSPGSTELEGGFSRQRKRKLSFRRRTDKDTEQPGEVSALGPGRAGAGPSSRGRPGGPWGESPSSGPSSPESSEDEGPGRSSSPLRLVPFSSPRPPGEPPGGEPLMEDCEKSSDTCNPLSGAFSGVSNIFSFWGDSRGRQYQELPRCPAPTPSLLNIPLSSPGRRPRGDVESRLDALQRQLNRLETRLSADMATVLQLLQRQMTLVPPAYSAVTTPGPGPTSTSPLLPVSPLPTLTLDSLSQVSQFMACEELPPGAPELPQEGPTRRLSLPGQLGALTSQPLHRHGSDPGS
Sequence of Glucocorticoid receptor (Homo sapiens) (P04150 whole entry, looked up): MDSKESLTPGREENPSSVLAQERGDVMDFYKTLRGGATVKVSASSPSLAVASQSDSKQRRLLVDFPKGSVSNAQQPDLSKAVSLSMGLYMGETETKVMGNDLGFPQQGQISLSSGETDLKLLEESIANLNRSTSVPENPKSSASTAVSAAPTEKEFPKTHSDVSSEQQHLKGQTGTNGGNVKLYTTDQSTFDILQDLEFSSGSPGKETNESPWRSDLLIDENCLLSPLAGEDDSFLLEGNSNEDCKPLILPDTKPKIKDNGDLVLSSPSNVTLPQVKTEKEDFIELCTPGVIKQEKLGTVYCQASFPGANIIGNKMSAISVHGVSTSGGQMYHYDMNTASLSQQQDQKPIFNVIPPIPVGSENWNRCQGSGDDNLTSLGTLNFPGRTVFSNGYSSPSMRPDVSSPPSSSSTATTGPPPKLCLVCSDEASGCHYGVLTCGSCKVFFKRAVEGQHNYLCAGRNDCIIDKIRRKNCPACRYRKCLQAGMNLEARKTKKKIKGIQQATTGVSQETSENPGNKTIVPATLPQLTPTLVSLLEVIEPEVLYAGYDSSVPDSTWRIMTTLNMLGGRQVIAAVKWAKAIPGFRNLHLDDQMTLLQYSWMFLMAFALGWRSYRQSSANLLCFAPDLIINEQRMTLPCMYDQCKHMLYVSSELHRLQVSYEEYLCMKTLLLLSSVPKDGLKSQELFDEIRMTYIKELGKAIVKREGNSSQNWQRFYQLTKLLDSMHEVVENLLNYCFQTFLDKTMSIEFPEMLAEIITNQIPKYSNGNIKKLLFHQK
Sequence of Cytochrome P450 3A4 (Homo sapiens) (P08684 whole entry, looked up): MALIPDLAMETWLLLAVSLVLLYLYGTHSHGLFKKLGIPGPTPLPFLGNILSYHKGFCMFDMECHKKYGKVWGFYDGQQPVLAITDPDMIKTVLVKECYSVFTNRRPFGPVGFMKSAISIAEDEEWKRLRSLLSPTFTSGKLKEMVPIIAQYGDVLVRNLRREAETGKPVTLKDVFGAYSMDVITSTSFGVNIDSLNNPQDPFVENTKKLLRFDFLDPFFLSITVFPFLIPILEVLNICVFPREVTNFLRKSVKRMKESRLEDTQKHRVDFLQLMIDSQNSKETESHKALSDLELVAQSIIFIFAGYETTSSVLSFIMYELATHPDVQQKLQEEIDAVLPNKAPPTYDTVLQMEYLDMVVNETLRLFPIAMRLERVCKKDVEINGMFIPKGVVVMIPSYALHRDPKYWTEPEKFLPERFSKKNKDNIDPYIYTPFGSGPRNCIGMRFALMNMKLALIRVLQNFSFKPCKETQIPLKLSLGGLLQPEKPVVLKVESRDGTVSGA
Sequence of Tumor necrosis factor (Homo sapiens) (P01375 whole entry, looked up): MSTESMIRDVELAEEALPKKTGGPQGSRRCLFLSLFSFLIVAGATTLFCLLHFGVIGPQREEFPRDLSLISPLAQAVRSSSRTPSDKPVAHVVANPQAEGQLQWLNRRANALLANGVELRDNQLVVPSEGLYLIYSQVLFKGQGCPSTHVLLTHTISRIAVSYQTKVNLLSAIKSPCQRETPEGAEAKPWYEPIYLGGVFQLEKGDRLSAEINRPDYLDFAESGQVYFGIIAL

Take `C=CC(=O)CC`: in experiment [1], the Potency was more than 92 µM. In addition, in experiment [2], the activity change, negative = cytotoxicity is -11.9%. In addition, the Potency result in [3], in experiment [4], in [6], in experiment [7], in experiment [8] and in [9] was “inactive” in each case. Also, the Potency result in [10], in [12], in [13] and in [14] was “inactive” in each case. In [5], the call was inactive. Further, the activation in experiment [11] is -1.3%.
Take `Brc1cc(Oc2cc(Br)c(Br)c(Br)c2Br)c(Br)c(Br)c1Br`: the Potency in [1] was more than 92 µM. In addition, the compound was classed as inactive in experiment [5]. The Potency result in experiment [6], in [9], in [10], in experiment [16], in experiment [12] and in experiment [13] was “inactive” in each case. In addition, the Potency result in [14] and in experiment [18] was “inactive” throughout. Further, the activation in experiment [15] is -9.25% and -1.53%; in experiment [11], -8.15% and -4.88%; in experiment [17], 2.9% and 0.823%.
In the case of `CCN(CC)c1ccc(N)cc1`, the Potency in experiment [19] was 44 µM (active); in [16] it was 37.6 µM (active); in experiment [12], 29.8 µM (active); in [14] it was 37.6 µM (active). In addition, the activity change, negative = cytotoxicity in experiment [2] was -96.6% (active). Also, the viability change, negative = cytotoxic in [3] is -88.7% (active). In addition, the activation was 8.72% in experiment [15], 11.7% in experiment [11] and 0.867% in [17]. Besides, the Potency result in experiment [7], in experiment [8] and in experiment [18] was “inactive” throughout.
As to `Cc1ccc(O)c(N)c1`, the Potency in [1] was more than 92 µM; in experiment [3], 20 µM (active); in experiment [16], 16.8 µM (active); in [12] it was 29.8 µM (active). The activity change, negative = cytotoxicity in experiment [2] is -124% (active). Further, the outcome in [5] was inactive. Also, the Potency result in experiment [6], in experiment [9], in experiment [10] and in experiment [18] was “inactive” each time. Moreover, the results for the activation in experiment [15] and in experiment [11] were 4.97% and 2.36%, respectively.
Turning to `O=C(O)c1ccc([N+](=O)[O-])cc1`, the Potency in experiment [1] was more than 92 µM. The activity change, negative = cytotoxicity in experiment [2] was 3.22%. Further, the Potency entry in experiment [3], in experiment [4], in [6], in experiment [7], in [8] and in experiment [9] was “inactive” each time. The Potency result in experiment [10], in [16], in experiment [12], in experiment [13], in [14] and in experiment [18] was “inactive” in each case. The result in experiment [5] and in [20] was inactive. In addition, the activation in experiment [15] is 3.87% and 0.51%; in [11], -2.78% and 0.222%; in experiment [17] it was -1.53% and -0.205%.
Turning to `Brc1cc(Br)c(Oc2cc(Br)c(Br)cc2Br)cc1Br`, in experiment [1], the Potency is more than 92 µM. Besides, in [2], the activity change, negative = cytotoxicity is -6.22%. In addition, the Potency result in experiment [3], in experiment [4], in [6], in [7], in experiment [9] and in experiment [12] was “inactive” each time. In addition, the Potency entry in experiment [13] and in experiment [18] was “inactive” in each case. The outcome in experiment [5] and in experiment [20] was inactive. The activation in experiment [17] was 3.12%.
Take `S=C(NC1CCCCC1)NC1CCCCC1`: the figures for the Potency in experiment [19] and in experiment [16] were more than 92 µM and 66.8 µM (active), respectively. Also, the Potency entry in experiment [3], in [7], in experiment [8], in experiment [9], in experiment [10] and in experiment [13] was “inactive” each time. For the same compound, the Potency entry in experiment [14] and in [18] was “inactive” throughout. Further, the result in experiment [5] was inactive. Besides, the activation in experiment [15] is 9%; in [17], -0.887%.
